The values below come from PMC11006913.

Numbering of substitutions follows the chain as printed.

What all share (experiment): PBM; 200 nM protein, PBS
Common to all, as to settings: dsDNA, one strand shown

In experiment [1] the target is CRX (Homo sapiens, UniProt O43186 26-111).
Experiment [2] addresses ALX4 (Homo sapiens, UniProt Q9H161 200-286).
Experiment [3] addresses ALX4 (Homo sapiens, UniProt Q9H161 200-286, Q225E).
Experiment [4] has as its target CRX (Homo sapiens, UniProt O43186 26-111, E42D).
The target of experiment [5] is PROP1 (Homo sapiens, UniProt O75360 56-141).
The target of experiment [6] is PROP1 (Homo sapiens, UniProt O75360 56-141, R99H).
In experiment [7] the target is PROP1 (Homo sapiens, UniProt O75360 56-141, F88S).
The target in experiment [8] is CRX (Homo sapiens, UniProt O43186 26-111, R41L).
In experiment [9] the target is HOXA2 (Homo sapiens, UniProt O43364 129-215, R185T).
Experiment [10] addresses HOXA2 (Homo sapiens, UniProt O43364 129-215, R185K).
Experiment [11] concerns the target HOXA2 (Homo sapiens, UniProt O43364 129-215, Y150S).
Experiment [12] deals with HOXA2 (Homo sapiens, UniProt O43364 129-215).
Experiment [13] concerns the target T1, PAX4 (Homo sapiens, UniProt O43316 9-242, R200K).
T1 sequence: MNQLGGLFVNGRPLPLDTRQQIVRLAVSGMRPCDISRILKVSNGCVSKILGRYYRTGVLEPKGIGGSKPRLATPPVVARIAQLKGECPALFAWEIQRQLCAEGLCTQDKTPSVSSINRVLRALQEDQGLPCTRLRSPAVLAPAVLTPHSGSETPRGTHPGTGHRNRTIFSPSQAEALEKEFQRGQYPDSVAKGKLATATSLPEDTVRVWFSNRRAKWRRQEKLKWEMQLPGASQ

Experiment [14] concerns the target T2, PAX4 (Homo sapiens, UniProt O43316 9-242).
T2 sequence: T1 sequence with K192R

In experiment [15] the target is T3, NKX2-6 (Homo sapiens, UniProt A6NCS4 118-204).
T3 sequence: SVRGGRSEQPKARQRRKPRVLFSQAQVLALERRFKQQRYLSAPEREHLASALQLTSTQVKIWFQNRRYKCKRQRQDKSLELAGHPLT

Experiment [16] deals with T4, PAX4 (Homo sapiens, UniProt O43316 9-242, R200Q).
T4 sequence: T1 sequence with K192Q

Experiment [17] concerns the target T5, PAX4 (Homo sapiens, UniProt O43316 9-242, F177V).
T5 sequence: T1 sequence with F169V, K192R

Experiment [18] deals with T6, PAX4 (Homo sapiens, UniProt O43316 9-242, F177Y).
T6 sequence: T1 sequence with F169Y, K192R

The target of experiment [19] is T7, NKX2-6 (Homo sapiens, UniProt A6NCS4 118-204, F151L).
T7 sequence: T3 sequence with F34L

The target in experiment [20] is T8, PAX4 (Homo sapiens, UniProt O43316 9-242, R227W).
T8 sequence: T1 sequence with K192R, R219W

Experiment [21] deals with HOXC10 (Homo sapiens, UniProt Q9NYD6 254-340).
The target in experiment [22] is ALX3 (Homo sapiens, UniProt O95076 139-225, N203Q).
For experiment [23], the target named is HOXC10 (Homo sapiens, UniProt Q9NYD6 254-340, K271E).
Experiment [24] addresses HOXA7 (Homo sapiens, UniProt P31268 116-202).
Experiment [25] has as its target HOXA7 (Homo sapiens, UniProt P31268 116-202, W177C).
For experiment [26], the target named is PITX2 (Homo sapiens, UniProt Q99697 72-157).
Experiment [27] has as its target HOXB6 (Homo sapiens, UniProt P17509 132-218, K202E).
Experiment [28] deals with HOXB6 (Homo sapiens, UniProt P17509 132-218).
Experiment [29] addresses PRRX1 (Homo sapiens, UniProt P54821 80-166, F113S).
The target in experiment [30] is PRRX1 (Homo sapiens, UniProt P54821 80-166).
PRRX1 (Homo sapiens, UniProt P54821 80-166), sequence (P54821 80-166): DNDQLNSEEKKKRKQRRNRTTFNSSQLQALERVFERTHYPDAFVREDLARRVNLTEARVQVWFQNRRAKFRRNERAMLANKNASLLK

CRX (Homo sapiens, UniProt O43186 26-111), sequence (O43186 26-111): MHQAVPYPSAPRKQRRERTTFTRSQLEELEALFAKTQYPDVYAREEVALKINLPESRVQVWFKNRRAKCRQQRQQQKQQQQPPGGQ
ALX4 (Homo sapiens, UniProt Q9H161 200-286), sequence (Q9H161 200-286): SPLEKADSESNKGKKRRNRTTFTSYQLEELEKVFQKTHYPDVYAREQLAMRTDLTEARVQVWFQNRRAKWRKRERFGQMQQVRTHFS
CRX (Homo sapiens, UniProt O43186 26-111, E42D), sequence (O43186 26-111 E42D): as the sequence (O43186 26-111) above, with E17D counted along it
ALX4 (Homo sapiens, UniProt Q9H161 200-286, Q225E), sequence (Q9H161 200-286 Q225E): as the sequence (Q9H161 200-286) above, with Q26E counted along it
CRX (Homo sapiens, UniProt O43186 26-111, R41L), sequence (O43186 26-111 R41L): as the sequence (O43186 26-111) above, with R16L counted along it
HOXC10 (Homo sapiens, UniProt Q9NYD6 254-340), sequence (Q9NYD6 254-340): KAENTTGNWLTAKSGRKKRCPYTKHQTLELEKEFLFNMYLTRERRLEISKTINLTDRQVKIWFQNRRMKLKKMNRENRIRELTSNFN
HOXC10 (Homo sapiens, UniProt Q9NYD6 254-340, K271E), sequence (Q9NYD6 254-340 K271E): as the sequence (Q9NYD6 254-340) above, with K18E counted along it
PROP1 (Homo sapiens, UniProt O75360 56-141, F88S), sequence (O75360 56-141 F88S): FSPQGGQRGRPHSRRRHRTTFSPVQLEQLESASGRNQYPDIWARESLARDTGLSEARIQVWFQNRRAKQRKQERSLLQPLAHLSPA
PROP1 (Homo sapiens, UniProt O75360 56-141), sequence (O75360 56-141): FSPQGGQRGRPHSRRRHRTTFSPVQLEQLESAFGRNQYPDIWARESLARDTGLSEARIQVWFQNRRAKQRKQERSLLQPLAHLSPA
HOXA7 (Homo sapiens, UniProt P31268 116-202, W177C), sequence (P31268 116-202 W177C): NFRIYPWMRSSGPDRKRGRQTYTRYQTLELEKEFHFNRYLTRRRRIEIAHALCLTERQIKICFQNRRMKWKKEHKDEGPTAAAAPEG
PRRX1 (Homo sapiens, UniProt P54821 80-166, F113S), sequence (P54821 80-166 F113S): as the sequence (P54821 80-166) above, with F34S counted along it
HOXB6 (Homo sapiens, UniProt P17509 132-218, K202E), sequence (P17509 132-218 K202E): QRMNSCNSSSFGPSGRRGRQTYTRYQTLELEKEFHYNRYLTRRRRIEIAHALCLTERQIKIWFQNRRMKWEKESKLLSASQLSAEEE
ALX3, sequence (O95076 139-225 N203Q): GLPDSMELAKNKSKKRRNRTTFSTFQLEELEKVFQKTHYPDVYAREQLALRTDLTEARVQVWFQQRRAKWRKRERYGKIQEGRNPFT
HOXA2 (Homo sapiens, UniProt O43364 129-215, Y150S), sequence (O43364 129-215 Y150S): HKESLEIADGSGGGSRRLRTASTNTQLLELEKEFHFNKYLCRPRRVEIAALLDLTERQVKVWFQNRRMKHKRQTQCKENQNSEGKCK
HOXA2 (Homo sapiens, UniProt O43364 129-215, R185T), sequence (O43364 129-215 R185T): as the sequence (O43364 129-215 Y150S) above, with S22Y, R57T counted along it
HOXA2 (Homo sapiens, UniProt O43364 129-215), sequence (O43364 129-215): as the sequence (O43364 129-215 Y150S) above, with S22Y counted along it
HOXB6 (Homo sapiens, UniProt P17509 132-218), sequence (P17509 132-218): as the sequence (P17509 132-218 K202E) above, with E71K counted along it
HOXA7 (Homo sapiens, UniProt P31268 116-202), sequence (P31268 116-202): as the sequence (P31268 116-202 W177C) above, with C62W counted along it
HOXA2 (Homo sapiens, UniProt O43364 129-215, R185K), sequence (O43364 129-215 R185K): as the sequence (O43364 129-215 Y150S) above, with S22Y, R57K counted along it
PROP1 (Homo sapiens, UniProt O75360 56-141, R99H), sequence (O75360 56-141 R99H): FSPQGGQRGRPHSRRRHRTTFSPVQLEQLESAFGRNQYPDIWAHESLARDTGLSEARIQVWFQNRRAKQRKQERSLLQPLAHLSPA

GAGGGCCC: the binding signal in experiment [1] is 8.25 upbm affinity estimate (log intensity, higher = more binding, comparable within an allelic series); in experiment [2] it was 7.97 upbm affinity estimate (log intensity, higher = more binding, comparable within an allelic series); in experiment [3] it was 7.92 upbm affinity estimate (log intensity, higher = more binding, comparable within an allelic series); in [4] it was 8.06 upbm affinity estimate (log intensity, higher = more binding, comparable within an allelic series); in experiment [5], 6.79 upbm affinity estimate (log intensity, higher = more binding, comparable within an allelic series); in experiment [6], 6.72 upbm affinity estimate (log intensity, higher = more binding, comparable within an allelic series). Also, the binding signal in experiment [7] is 6.48 upbm affinity estimate (log intensity, higher = more binding, comparable within an allelic series); in experiment [8], 8.14 upbm affinity estimate (log intensity, higher = more binding, comparable within an allelic series).
ATCAGTTA: the binding signal is 9.84 upbm affinity estimate (log intensity, higher = more binding, comparable within an allelic series) in [1] and 9.71 upbm affinity estimate (log intensity, higher = more binding, comparable within an allelic series) in experiment [4].
Take AGCTCAGC: the binding signal in [1] was 9.88 upbm affinity estimate (log intensity, higher = more binding, comparable within an allelic series); in experiment [4], 9.76 upbm affinity estimate (log intensity, higher = more binding, comparable within an allelic series).
As to GGTTAAAC, the binding signal in experiment [1] was 10.2 upbm affinity estimate (log intensity, higher = more binding, comparable within an allelic series); in experiment [4] it was 9.96 upbm affinity estimate (log intensity, higher = more binding, comparable within an allelic series).
On to CCGGGGCG, for which the binding signal was 8.1 upbm affinity estimate (log intensity, higher = more binding, comparable within an allelic series) in [1]; 7.04 upbm affinity estimate (log intensity, higher = more binding, comparable within an allelic series) in experiment [9]; 8.23 upbm affinity estimate (log intensity, higher = more binding, comparable within an allelic series) in experiment [4]; 10 upbm affinity estimate (log intensity, higher = more binding, comparable within an allelic series) in experiment [10]; 10.3 upbm affinity estimate (log intensity, higher = more binding, comparable within an allelic series) in experiment [11]; 8.38 upbm affinity estimate (log intensity, higher = more binding, comparable within an allelic series) in experiment [8]. The binding signal in experiment [12] was 7 upbm affinity estimate (log intensity, higher = more binding, comparable within an allelic series).
As for CACCGGAG, the binding signal is 8.14 upbm affinity estimate (log intensity, higher = more binding, comparable within an allelic series) in experiment [1]; 8.15 upbm affinity estimate (log intensity, higher = more binding, comparable within an allelic series) in experiment [2]; 8.15 upbm affinity estimate (log intensity, higher = more binding, comparable within an allelic series) in experiment [3]; 8.3 upbm affinity estimate (log intensity, higher = more binding, comparable within an allelic series) in experiment [4]; 8.27 upbm affinity estimate (log intensity, higher = more binding, comparable within an allelic series) in [8].
Consider CCTAATAG, for which the binding signal in experiment [1] is 9.68 upbm affinity estimate (log intensity, higher = more binding, comparable within an allelic series); in [4], 9.47 upbm affinity estimate (log intensity, higher = more binding, comparable within an allelic series).
With CCGGTCCC, the binding signal in [1] is 8.46 upbm affinity estimate (log intensity, higher = more binding, comparable within an allelic series); in [13], 9.29 upbm affinity estimate (log intensity, higher = more binding, comparable within an allelic series); in [14] it was 9.34 upbm affinity estimate (log intensity, higher = more binding, comparable within an allelic series); in experiment [4], 8.54 upbm affinity estimate (log intensity, higher = more binding, comparable within an allelic series); in experiment [15], 9.32 upbm affinity estimate (log intensity, higher = more binding, comparable within an allelic series); in experiment [16], 9.4 upbm affinity estimate (log intensity, higher = more binding, comparable within an allelic series). Also, the binding signal in experiment [17] is 9.28 upbm affinity estimate (log intensity, higher = more binding, comparable within an allelic series); in [18], 9.27 upbm affinity estimate (log intensity, higher = more binding, comparable within an allelic series); in [19], 9.15 upbm affinity estimate (log intensity, higher = more binding, comparable within an allelic series); in experiment [20], 9.3 upbm affinity estimate (log intensity, higher = more binding, comparable within an allelic series); in [8], 8.54 upbm affinity estimate (log intensity, higher = more binding, comparable within an allelic series).
On to CCTTATTA, for which the binding signal in [1] is 11 upbm affinity estimate (log intensity, higher = more binding, comparable within an allelic series); in experiment [21], 11.3 upbm affinity estimate (log intensity, higher = more binding, comparable within an allelic series); in experiment [4], 10.9 upbm affinity estimate (log intensity, higher = more binding, comparable within an allelic series); in [22], 8.6 upbm affinity estimate (log intensity, higher = more binding, comparable within an allelic series); in experiment [23] it was 11.2 upbm affinity estimate (log intensity, higher = more binding, comparable within an allelic series); in experiment [8] it was 10.4 upbm affinity estimate (log intensity, higher = more binding, comparable within an allelic series).
GACCGACA: the binding signal in experiment [1] is 8.43 upbm affinity estimate (log intensity, higher = more binding, comparable within an allelic series); in [24], 8.51 upbm affinity estimate (log intensity, higher = more binding, comparable within an allelic series); in experiment [4], 8.36 upbm affinity estimate (log intensity, higher = more binding, comparable within an allelic series); in experiment [25], 8.57 upbm affinity estimate (log intensity, higher = more binding, comparable within an allelic series); in experiment [8] it was 8.31 upbm affinity estimate (log intensity, higher = more binding, comparable within an allelic series).
With AGGCCTTA, the binding signal in experiment [1] was 10.1 upbm affinity estimate (log intensity, higher = more binding, comparable within an allelic series); in [4], 9.82 upbm affinity estimate (log intensity, higher = more binding, comparable within an allelic series).
For CGGCGTCC, the binding signal was 7.94 upbm affinity estimate (log intensity, higher = more binding, comparable within an allelic series) in [1]; 10 upbm affinity estimate (log intensity, higher = more binding, comparable within an allelic series) in experiment [21]; 8 upbm affinity estimate (log intensity, higher = more binding, comparable within an allelic series) in [4]; 10.1 upbm affinity estimate (log intensity, higher = more binding, comparable within an allelic series) in experiment [23]; 8.06 upbm affinity estimate (log intensity, higher = more binding, comparable within an allelic series) in experiment [8].
With ATTAATCC, the binding signal in experiment [1] was 13.5 upbm affinity estimate (log intensity, higher = more binding, comparable within an allelic series); in experiment [13], 11.6 upbm affinity estimate (log intensity, higher = more binding, comparable within an allelic series); in [4] it was 13.6 upbm affinity estimate (log intensity, higher = more binding, comparable within an allelic series); in [26] it was 13.4 upbm affinity estimate (log intensity, higher = more binding, comparable within an allelic series); in experiment [18] it was 10.9 upbm affinity estimate (log intensity, higher = more binding, comparable within an allelic series); in [8], 13.5 upbm affinity estimate (log intensity, higher = more binding, comparable within an allelic series).
As to GGGACCCC, the binding signal was 8.14 upbm affinity estimate (log intensity, higher = more binding, comparable within an allelic series) in experiment [1]; 8.9 upbm affinity estimate (log intensity, higher = more binding, comparable within an allelic series) in experiment [27]; 8.1 upbm affinity estimate (log intensity, higher = more binding, comparable within an allelic series) in [4]; 8.05 upbm affinity estimate (log intensity, higher = more binding, comparable within an allelic series) in [8]; 9.08 upbm affinity estimate (log intensity, higher = more binding, comparable within an allelic series) in experiment [28].
Take CCTCCCAC: the binding signal in [1] was 8.12 upbm affinity estimate (log intensity, higher = more binding, comparable within an allelic series); in [2], 7.99 upbm affinity estimate (log intensity, higher = more binding, comparable within an allelic series); in [29], 9.27 upbm affinity estimate (log intensity, higher = more binding, comparable within an allelic series); in experiment [3], 8.07 upbm affinity estimate (log intensity, higher = more binding, comparable within an allelic series); in experiment [4], 8.07 upbm affinity estimate (log intensity, higher = more binding, comparable within an allelic series); in experiment [8], 8.16 upbm affinity estimate (log intensity, higher = more binding, comparable within an allelic series). For the same sequence, the binding signal in experiment [30] is 9.17 upbm affinity estimate (log intensity, higher = more binding, comparable within an allelic series).
